Measured values as given in the supplement of paper PMC11732987, “Enantioselective OTUD7B fragment discovery through chemoproteomics screening and high-throughput optimisation” (Communications Chemistry, 2025).

How the values were obtained:
Experiment in all cases: log2 ratio of Biotin-Ahx-Ub-VS probe labelling (fragment/DMSO); higher = less target engagement (more negative = stronger competition), active = hit call of the paper (q ≤ 0.05, log2 ratio ≤ -1)
Conditions in all cases: compound concentration: 200 uM; treatment time: 3 h
[1] = molecular target: USP34 (UniProt Q70CQ2)
Sequence of USP34 (Q70CQ2 whole entry, the tested form may be a part): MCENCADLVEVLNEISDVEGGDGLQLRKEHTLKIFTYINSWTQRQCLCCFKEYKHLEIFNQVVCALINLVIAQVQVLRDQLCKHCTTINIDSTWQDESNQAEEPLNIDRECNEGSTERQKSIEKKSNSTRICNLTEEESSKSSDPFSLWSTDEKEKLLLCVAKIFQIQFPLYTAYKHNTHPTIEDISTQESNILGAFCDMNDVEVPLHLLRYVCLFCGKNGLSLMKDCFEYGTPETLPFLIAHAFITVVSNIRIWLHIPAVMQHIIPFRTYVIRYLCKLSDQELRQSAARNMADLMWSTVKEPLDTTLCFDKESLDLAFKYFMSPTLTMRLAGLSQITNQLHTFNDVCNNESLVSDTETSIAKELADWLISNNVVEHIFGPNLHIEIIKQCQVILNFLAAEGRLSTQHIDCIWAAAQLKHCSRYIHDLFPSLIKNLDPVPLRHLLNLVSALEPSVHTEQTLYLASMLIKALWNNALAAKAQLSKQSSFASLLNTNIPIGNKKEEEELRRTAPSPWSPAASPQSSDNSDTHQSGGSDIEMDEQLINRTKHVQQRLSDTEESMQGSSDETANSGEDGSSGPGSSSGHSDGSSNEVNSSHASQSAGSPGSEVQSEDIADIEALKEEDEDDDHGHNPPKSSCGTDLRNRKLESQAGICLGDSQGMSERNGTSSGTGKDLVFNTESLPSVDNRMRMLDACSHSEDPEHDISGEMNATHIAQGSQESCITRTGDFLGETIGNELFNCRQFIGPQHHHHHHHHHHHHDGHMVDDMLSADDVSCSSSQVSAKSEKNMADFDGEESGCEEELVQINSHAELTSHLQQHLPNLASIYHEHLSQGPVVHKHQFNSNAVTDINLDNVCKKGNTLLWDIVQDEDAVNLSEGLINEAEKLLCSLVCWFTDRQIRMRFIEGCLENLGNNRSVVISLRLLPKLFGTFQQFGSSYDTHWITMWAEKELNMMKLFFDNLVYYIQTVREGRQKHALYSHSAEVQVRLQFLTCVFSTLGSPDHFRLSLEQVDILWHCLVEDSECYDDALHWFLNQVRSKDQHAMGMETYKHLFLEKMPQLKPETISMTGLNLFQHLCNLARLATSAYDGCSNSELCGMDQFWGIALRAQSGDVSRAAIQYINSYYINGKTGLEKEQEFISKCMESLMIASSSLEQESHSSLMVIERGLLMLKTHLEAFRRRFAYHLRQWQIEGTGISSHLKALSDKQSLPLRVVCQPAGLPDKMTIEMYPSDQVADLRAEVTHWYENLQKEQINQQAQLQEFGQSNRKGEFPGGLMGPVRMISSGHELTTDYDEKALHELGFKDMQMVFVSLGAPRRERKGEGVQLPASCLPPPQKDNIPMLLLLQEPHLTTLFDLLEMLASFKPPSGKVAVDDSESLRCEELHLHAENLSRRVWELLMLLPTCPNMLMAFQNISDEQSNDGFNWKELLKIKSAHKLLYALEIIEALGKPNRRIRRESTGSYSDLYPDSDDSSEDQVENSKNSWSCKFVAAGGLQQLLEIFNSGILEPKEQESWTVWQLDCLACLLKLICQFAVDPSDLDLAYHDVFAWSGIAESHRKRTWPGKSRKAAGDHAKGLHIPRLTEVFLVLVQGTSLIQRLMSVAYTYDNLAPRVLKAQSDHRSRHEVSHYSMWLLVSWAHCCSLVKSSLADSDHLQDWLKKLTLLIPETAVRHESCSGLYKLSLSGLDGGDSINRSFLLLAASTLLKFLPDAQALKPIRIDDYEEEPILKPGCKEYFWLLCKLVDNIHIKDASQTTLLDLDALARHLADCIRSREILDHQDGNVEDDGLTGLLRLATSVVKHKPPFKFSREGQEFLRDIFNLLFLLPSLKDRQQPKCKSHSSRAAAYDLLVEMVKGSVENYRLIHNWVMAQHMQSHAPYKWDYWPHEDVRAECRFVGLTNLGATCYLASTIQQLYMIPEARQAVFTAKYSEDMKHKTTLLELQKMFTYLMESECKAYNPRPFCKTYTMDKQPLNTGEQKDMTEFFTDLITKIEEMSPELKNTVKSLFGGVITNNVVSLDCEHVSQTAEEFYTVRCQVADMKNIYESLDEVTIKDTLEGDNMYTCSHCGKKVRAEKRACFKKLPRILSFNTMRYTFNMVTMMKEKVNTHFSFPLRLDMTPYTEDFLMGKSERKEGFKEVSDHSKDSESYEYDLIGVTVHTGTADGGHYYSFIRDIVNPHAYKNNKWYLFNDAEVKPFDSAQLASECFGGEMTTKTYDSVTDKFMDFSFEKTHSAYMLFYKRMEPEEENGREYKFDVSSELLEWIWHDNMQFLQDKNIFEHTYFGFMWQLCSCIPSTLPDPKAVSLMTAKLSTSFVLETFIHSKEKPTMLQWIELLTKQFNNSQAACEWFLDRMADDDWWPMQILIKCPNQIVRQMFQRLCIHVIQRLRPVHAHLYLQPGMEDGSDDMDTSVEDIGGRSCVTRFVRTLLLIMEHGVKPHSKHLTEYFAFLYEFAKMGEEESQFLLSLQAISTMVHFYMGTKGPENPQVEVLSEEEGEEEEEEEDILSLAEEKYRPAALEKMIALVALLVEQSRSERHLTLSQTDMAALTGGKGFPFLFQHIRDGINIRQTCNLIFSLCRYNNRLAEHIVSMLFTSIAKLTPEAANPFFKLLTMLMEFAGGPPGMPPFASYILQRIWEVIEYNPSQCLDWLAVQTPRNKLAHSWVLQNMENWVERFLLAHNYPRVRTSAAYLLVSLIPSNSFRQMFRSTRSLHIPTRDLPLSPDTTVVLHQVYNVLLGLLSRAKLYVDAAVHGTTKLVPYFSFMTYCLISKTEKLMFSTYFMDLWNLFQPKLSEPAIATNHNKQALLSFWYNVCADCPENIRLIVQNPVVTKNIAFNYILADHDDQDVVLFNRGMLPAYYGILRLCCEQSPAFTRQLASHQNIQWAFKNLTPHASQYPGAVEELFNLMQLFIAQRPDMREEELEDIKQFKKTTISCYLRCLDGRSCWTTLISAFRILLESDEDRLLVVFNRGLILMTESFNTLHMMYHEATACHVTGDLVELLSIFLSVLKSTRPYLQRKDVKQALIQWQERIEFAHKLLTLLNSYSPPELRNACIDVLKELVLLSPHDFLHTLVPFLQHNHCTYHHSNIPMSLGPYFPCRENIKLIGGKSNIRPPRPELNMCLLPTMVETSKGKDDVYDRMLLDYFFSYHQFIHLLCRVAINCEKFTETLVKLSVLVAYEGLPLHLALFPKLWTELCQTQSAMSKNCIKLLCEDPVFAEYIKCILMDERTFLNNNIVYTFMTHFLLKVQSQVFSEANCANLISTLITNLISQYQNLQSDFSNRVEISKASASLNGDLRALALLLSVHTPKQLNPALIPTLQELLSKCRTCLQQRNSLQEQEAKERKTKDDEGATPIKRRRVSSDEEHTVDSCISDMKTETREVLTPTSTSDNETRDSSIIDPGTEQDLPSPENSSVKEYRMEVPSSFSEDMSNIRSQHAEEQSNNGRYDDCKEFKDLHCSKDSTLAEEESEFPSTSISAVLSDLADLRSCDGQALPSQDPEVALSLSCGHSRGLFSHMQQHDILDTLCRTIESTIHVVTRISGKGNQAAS
How it was run: (§1)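 Labelled DUBs from HEK293T lysate were NeutrAvidin-enriched, digested with LysC and trypsin, and run by diaPASEF LC-MS/MS. Before that, each 495 µg sample in Tris/CHAPS/IGEPAL buffer with protease inhibitors was treated in triplicate with fragment at 200 µM or vehicle for 3 h, then with Biotin-Ahx-Ub-VS at 0.5 µM final for 1 h. Values are average log2 ratios of fragment over vehicle by unpaired t-test, based on global-median-normalised Spectronaut label-free quantities from proteins with ≥2 unique peptides.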

[2] = molecular target: T1, USP36 (UniProt Q9P275)
T1 sequence (whole entry): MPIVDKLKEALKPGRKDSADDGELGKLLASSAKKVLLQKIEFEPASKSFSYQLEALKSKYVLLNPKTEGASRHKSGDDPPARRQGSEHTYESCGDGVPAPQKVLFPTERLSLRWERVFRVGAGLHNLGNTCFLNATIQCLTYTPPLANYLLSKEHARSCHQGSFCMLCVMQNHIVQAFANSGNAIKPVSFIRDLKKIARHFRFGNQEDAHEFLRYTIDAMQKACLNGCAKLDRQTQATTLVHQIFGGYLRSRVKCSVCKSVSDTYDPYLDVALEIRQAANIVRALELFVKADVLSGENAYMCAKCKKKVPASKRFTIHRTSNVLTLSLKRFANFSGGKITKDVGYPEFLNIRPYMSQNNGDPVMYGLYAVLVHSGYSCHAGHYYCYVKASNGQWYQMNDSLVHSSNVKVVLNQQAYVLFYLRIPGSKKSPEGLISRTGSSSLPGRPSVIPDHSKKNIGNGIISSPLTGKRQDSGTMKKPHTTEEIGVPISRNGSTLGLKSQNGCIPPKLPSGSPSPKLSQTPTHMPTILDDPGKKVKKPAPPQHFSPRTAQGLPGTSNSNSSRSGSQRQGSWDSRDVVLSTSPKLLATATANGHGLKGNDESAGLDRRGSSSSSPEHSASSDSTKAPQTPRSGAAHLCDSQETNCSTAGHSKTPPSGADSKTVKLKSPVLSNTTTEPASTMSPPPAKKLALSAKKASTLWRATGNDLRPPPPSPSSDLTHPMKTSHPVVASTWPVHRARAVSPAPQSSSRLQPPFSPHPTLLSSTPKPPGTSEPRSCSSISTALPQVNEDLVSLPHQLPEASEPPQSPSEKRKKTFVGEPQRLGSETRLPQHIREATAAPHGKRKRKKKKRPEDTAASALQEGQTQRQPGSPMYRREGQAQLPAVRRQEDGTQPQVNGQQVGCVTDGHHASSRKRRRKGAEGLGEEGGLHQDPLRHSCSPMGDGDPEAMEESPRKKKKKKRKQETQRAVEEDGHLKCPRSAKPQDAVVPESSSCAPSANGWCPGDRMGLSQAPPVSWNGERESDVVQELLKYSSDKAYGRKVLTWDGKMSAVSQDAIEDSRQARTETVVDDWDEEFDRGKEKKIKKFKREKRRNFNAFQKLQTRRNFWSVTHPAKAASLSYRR
How it was run: as §1

[3] = molecular target: T2, USP38 (UniProt Q8NB14)
T2 sequence (whole entry): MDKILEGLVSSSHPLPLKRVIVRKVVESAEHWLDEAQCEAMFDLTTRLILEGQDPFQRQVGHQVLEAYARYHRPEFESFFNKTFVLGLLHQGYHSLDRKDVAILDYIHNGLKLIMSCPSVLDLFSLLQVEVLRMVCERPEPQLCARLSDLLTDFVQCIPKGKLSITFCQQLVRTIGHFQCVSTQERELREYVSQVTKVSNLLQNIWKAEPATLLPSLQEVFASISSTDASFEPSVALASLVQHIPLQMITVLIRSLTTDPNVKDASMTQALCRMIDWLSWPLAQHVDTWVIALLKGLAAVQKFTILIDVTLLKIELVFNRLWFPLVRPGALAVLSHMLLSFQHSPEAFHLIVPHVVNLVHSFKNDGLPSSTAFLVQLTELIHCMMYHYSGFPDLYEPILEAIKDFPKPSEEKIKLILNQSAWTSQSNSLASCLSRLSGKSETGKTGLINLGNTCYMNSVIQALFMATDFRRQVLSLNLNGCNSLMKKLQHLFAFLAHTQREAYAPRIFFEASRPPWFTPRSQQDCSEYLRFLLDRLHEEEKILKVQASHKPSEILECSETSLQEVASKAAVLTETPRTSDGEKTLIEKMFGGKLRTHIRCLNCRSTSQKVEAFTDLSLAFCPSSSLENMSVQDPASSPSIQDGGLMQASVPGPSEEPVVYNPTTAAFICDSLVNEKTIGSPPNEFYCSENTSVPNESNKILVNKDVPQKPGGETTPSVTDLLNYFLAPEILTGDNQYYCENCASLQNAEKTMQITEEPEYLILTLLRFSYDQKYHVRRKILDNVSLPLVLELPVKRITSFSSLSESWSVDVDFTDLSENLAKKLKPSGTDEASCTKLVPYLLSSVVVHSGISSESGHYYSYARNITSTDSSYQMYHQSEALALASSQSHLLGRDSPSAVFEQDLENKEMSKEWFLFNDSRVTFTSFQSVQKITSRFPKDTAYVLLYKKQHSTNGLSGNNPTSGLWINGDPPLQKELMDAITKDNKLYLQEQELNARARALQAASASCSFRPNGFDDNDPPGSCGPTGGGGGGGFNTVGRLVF
How it was run: as §1

[4] = molecular target: T3, USP39 (UniProt Q53GS9)
T3 sequence (whole entry): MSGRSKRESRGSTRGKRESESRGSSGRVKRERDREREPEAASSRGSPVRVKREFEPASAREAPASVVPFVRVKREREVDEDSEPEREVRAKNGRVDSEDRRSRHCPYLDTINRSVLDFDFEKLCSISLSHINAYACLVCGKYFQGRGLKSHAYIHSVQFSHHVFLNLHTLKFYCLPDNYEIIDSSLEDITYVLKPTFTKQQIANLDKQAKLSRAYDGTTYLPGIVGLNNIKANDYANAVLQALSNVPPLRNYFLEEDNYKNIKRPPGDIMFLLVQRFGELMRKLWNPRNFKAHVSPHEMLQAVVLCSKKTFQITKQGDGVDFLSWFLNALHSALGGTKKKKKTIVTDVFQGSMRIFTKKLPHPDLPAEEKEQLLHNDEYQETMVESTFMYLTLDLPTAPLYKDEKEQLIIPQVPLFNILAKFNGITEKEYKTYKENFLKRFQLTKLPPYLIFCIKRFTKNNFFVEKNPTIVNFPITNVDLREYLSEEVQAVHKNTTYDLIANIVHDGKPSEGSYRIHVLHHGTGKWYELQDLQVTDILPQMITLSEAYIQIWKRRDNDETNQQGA
How it was run: as §1

[5] = molecular target: T4, USP4 (UniProt Q13107)
T4 sequence (whole entry): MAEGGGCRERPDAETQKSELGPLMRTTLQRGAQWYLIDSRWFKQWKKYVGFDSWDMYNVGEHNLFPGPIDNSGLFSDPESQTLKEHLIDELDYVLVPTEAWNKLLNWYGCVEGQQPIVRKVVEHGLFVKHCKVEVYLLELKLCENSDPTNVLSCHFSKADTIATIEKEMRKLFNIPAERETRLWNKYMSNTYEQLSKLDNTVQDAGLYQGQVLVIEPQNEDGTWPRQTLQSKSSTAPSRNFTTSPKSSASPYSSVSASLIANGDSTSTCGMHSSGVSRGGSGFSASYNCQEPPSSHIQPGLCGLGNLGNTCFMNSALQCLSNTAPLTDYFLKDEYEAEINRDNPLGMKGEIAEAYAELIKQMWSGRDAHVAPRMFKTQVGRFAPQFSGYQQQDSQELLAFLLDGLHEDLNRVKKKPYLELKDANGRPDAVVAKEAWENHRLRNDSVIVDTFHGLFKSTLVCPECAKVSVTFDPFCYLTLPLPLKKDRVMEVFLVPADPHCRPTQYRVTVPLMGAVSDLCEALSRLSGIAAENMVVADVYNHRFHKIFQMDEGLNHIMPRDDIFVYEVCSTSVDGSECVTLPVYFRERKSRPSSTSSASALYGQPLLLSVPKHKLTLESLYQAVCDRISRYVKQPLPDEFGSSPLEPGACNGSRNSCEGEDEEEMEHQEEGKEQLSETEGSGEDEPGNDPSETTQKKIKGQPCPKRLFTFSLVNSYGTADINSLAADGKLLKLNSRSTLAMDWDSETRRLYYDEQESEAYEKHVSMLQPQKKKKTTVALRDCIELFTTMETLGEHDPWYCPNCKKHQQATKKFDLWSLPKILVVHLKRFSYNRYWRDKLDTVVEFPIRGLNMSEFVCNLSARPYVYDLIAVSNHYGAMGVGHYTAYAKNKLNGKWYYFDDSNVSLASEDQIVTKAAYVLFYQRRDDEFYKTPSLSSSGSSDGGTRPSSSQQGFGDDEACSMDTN
How it was run: as §1

Measured: log2 ratio of Biotin-Ahx-Ub-VS probe labelling

Cc1ccc(C)c(Oc2ccc(CNC(=O)CCl)cn2)c1.Cl
inactive: [1] -0.224 | [2] -0.158 | [3] -0.222 | [4] 0.00552 | [5] -0.39
